We go through 23 compounds from PubChem BioAssay (Tox21).

Results filed as inconclusive are left out. Unmarked numbers belong to inactive results. Activity calls are given as the source filed them. Unless noted, the call rests on the fitted dose curve; in most records, active means well fitted curve in the direction sought with a large enough effect in the repeat runs; inconclusive means weak or mixed curves; inactive means no such curve, though single readings can be large; an effect the other way counts as inactive or inconclusive.

The nature of test [1]: qHTS assay to identify aromatase inhibitors - cell viability counter screen (AID 743084).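 Further: cells stimulated with testosterone during compound exposure; nearly all actives have a fitted effect of over 55% in size.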 Further: potency means the concentration at half of the fitted maximal effect.
For test [2], the target named is Aryl hydrocarbon receptor (Homo sapiens) (UniProt P35869). Kind of test: qHTS assay to identify small molecule that activate the aryl hydrocarbon receptor (AhR) signaling pathway (AID 743085). Further: nearly all actives have a fitted effect of over 15% in size. Further: potency means the concentration at half of the fitted maximal effect.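 On activation: HG2L7.5c1 human HepG2 liver cells with stably integrated DRE-driven firefly reporter; series mostly up to about 70 µM.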 The gist of the method: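 HepG2 cells stably carrying a 20-DRE firefly luciferase reporter (HG2L7.5c1) treated with compound for 24 hr at 37C. Luciferase read by ONE-Glo luminescence, with CellTiter-Fluor viability read first.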

Test [3] in a line: qHTS assay to identify small molecule that activate the aryl hydrocarbon receptor (AhR) signaling pathway - cell viability counter screen (AID 743086). Further: series mostly up to about 70 µM; nearly all actives have a fitted effect of over 45% in size. The gist of the method:
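HepG2-AhR-luc (HG2L7.5c1) cells, 4000/well, treated 24 h at 37 C with compound; viability measured as CellTiter-Fluor fluorescence after 30 min in the same wells as the luciferase read.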

The nature of test [4]: qHTS assay to identify small molecule antagonists of the peroxisome proliferator-activated receptor gamma (PPARg) signaling pathway - cell viability counter screen (AID 743194). Further: nearly all actives have a fitted effect of over 55% in size. In a few lines: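 Cytotoxicity counter screen in PPARg-bla HEK293H cells, same wells as reporter assay. Compounds plus 50 nM rosiglitazone (final) for 17 h at 37 C, then viability read by CellTiter-Glo luminescence.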

Test [5] in a line: qHTS assay for small molecule agonists of the antioxidant response element (ARE) signaling pathway (AID 743202; active means well fitted activation curve with a large enough effect in the signal ratio in the repeat runs, not every such curve was filed as active; the % refers to the signal ratio; further: potency means the concentration at half of the fitted maximal effect). In a few lines: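 Agonist mode reporter screen: HepG2 cells with ARE-controlled beta-lactamase are incubated with test compounds for 16 h at 37 C, and beta-lactamase activity is measured as fluorescence of cleaved B/G FRET substrate.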
The nature of test [6]: qHTS assay for small molecule agonists of the antioxidant response element (ARE) signaling pathway - cell viability counter screen (AID 743203; calls by dose curve; further: nearly all actives have a fitted effect of over 55% in size). In a few lines: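 Cells (ARE-bla HepG2, 2,000/well) receive DMSO-dissolved compounds after a 5 hrs rest. Plates incubate 16 hrs at 37C/5% CO2. CellTiter-Glo luminescence is then recorded after 30 min at room temperature.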
A short description of test [7]: qHTS assay for small molecule activators of the heat shock response signaling pathway - cell viability counter screen (AID 743209). Further: nearly all actives have a fitted effect of over 50% in size. In a few lines: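 Quantitative HTS format, Tox21 10K library. HeLa cells carrying an HSE-driven beta-lactamase reporter were treated 5 h at 37 C, then assessed for viability by CellTiter-Glo luminescence.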
Test [8] is described as follows: qHTS assay for small molecule activators of the heat shock response signaling pathway (AID 743210; active means well fitted activation curve with a large enough effect in the signal ratio in the repeat runs, with a control signal flat, not every such curve was filed as active; the % refers to the signal ratio; further: series mostly up to about 63 µM). The gist of the method:
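Quantitative high-throughput format using an engineered HeLa line in which heat shock response elements drive beta-lactamase; after 5 h with compound, cells received a B/G FRET substrate and fluorescence was read.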

Test [9] concerns the target Peroxisome proliferator-activated receptor gamma (Homo sapiens) (UniProt P37231). Briefly: qHTS assay to identify small molecule agonists of the peroxisome proliferator-activated receptor gamma (PPARg) signaling pathway (AID 743094; active means well fitted activation curve with a large enough effect in the signal ratio in the repeat runs, not every such curve was filed as active; the % refers to the signal ratio). In a few lines:
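Stably transfected HEK293H cells (GeneBLAzer PPARg UAS-bla) were incubated with test substances for 17 h at 37C after a 5 h pre-incubation; beta-lactamase activity was then detected by FRET substrate fluorescence.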

The target is the same in test [10]. Briefly: qHTS assay to identify small molecule antagonists of the peroxisome proliferator-activated receptor gamma (PPARg) signaling pathway (AID 743191; calls by dose curve; further: nearly all actives have a fitted effect of over 30% in size; further: potency means the concentration at half of the fitted maximal effect; on ratio activity, negative = inhibition: series mostly up to about 63 µM). In a few lines:
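GeneBLAzer PPARg UAS-bla HEK293H cells, 5 h post-plating, exposed to compounds 17 h at 37C. LiveBLAzer B/G FRET substrate added for 1 h at room temperature; beta-lactamase reporter read by fluorescence intensity.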
On the % scale 0 is the no-effect control and ±100 the full control effect.

Aryl hydrocarbon receptor (Homo sapiens), sequence (P35869 whole entry, looked up): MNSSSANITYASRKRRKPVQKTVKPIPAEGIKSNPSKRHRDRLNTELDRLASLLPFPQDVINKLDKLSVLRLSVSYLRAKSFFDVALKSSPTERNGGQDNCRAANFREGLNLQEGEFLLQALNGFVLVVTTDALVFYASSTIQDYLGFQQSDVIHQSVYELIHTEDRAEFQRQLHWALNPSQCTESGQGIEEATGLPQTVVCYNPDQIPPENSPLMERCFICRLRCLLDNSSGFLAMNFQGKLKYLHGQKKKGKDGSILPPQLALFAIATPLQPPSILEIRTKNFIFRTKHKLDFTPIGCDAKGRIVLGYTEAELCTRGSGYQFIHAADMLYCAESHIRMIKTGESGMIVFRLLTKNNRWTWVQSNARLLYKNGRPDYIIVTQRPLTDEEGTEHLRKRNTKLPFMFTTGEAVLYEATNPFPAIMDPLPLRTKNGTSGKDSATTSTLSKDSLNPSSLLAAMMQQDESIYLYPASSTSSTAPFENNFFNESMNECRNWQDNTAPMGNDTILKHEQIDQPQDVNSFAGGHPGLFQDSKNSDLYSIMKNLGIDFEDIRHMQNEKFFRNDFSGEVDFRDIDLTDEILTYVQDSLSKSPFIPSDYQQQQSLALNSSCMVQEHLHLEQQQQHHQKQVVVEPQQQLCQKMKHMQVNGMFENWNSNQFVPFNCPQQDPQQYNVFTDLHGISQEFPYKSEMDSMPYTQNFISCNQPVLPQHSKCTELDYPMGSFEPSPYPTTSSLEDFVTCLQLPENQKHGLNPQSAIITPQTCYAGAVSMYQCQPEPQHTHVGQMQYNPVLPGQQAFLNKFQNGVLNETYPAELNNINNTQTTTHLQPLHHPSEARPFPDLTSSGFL
Peroxisome proliferator-activated receptor gamma (Homo sapiens), sequence (P37231 whole entry, looked up): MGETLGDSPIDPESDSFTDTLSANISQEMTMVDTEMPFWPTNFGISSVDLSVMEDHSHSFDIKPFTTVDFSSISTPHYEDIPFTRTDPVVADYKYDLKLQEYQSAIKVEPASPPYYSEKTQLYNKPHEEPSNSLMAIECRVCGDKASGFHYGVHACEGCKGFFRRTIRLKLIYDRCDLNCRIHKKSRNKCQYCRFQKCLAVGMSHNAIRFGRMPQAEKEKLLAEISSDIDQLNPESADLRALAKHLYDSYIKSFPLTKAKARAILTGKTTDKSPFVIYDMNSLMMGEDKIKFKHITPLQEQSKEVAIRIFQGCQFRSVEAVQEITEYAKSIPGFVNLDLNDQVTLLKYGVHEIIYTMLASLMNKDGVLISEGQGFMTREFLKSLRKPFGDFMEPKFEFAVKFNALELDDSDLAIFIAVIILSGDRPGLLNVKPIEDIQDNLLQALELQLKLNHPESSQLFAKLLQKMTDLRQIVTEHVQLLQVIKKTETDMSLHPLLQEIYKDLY

For the compound `C1CCN2C[C@@H]3C[C@@H](CN4CCCC[C@@H]34)[C@H]2C1`, the Potency entry in test [1], in test [2], in test [3] and in test [5] was “inactive” in each case. Moreover, the result in test [4] and in test [6] was inactive.
In the case of `Cn1c(=O)c2c(ncn2CC2OCCO2)n(C)c1=O`, the Potency result in [1], in test [2], in test [3] and in test [5] was “inactive” each time. For the same compound, the compound was called inactive in test [4], in test [6], in test [7] and in test [8].
In the case of `C=C(C)C(=O)OC1CC(C)CC(C)(C)C1` (stereo not drawn), the Potency entry in test [1], in test [2] and in test [10] was “inactive” in each case. Also, the outcome in test [9], in test [4], in test [6] and in test [7] was inactive.
Take `O=P(O)(O)OCC(O)CO` (stereo not drawn): the Potency result in test [1], in [2], in test [10] and in test [5] was “inactive” in each case. Moreover, the result in [9], in [4] and in test [6] was inactive.
`COc1cc2c(Nc3ccc(Br)cc3F)ncnc2cc1OCC1CCN(C)CC1`: the Potency entry in test [1], in test [2], in [10] and in test [5] was “inactive” each time. Further, the result in test [9], in test [4], in test [6] and in [8] was inactive.
With `COc1ccc(NS(=O)(=O)c2ccc(N)cc2)nn1`, the Potency result in test [1], in test [2], in test [3] and in test [5] was “inactive” throughout. Besides, the compound was called inactive in test [4], in test [6], in test [7] and in test [8].
As to `Nc1ccc(S(=O)(=O)NC(=O)c2ccccc2)cc1`, the Potency entry in [1], in [2], in test [3] and in test [10] was “inactive” throughout. The compound was called inactive in test [4], in test [6], in test [7] and in [8].
As to `C[N+](C)(C)CC(O)CCl` (stereo not drawn), the Potency result in test [1], in test [2], in [10] and in [5] was “inactive” in each case. Also, the compound was classed as inactive in [9], in [4], in [6], in [7] and in test [8].
For `Cc1oc(=O)oc1CN1CCN(c2cc3c(cc2F)c(=O)c(C(=O)O)c2n3C(C)S2)CC1` (stereo not drawn), the Potency result in test [1], in test [2], in [3] and in [10] was “inactive” in each case. In addition, the call in test [4], in test [6], in [7] and in test [8] was inactive.
Turning to `Oc1ccccc1Cc1ccccc1O`, the Potency result in [1] and in test [2] was “inactive” in each case. The result in test [9], in [6] and in test [7] was inactive. For the same compound, the Potency in test [10] was 30.9 µM (active); in test [5] it was 38.6 µM (active).
As to `O=c1cc(O)c(Cl)c[nH]1`, the Potency result in test [1], in test [2] and in [10] was “inactive” throughout. Besides, the outcome in test [9], in test [4], in test [6] and in test [8] was inactive.
For `C[C@@H]1C[C@H]2[C@@H]3C[C@H](F)C4=CC(=O)C=C[C@]4(C)[C@@]3(F)[C@@H](O)C[C@]2(C)[C@@]1(O)C(=O)CO`, the Potency entry in test [1], in test [2], in [3] and in [5] was “inactive” each time. For the same compound, the result in [4], in test [6] and in [7] was inactive.
`O=C(O)c1ccccc1C(=O)Nc1ccc(S(=O)(=O)Nc2nccs2)cc1`: the Potency entry in test [1], in test [2], in test [3], in test [10] and in test [5] was “inactive” in each case. Besides, the compound was called inactive in test [6], in [7] and in test [8].
`C=CCOCC(O)CCl` (stereo not drawn): the Potency result in test [1], in test [2], in test [3] and in test [10] was “inactive” throughout. The outcome in test [4] and in [6] was inactive.
As to `CN(C)CCOCCN(C)CCO`, the Potency result in test [1], in [2], in test [10] and in [5] was “inactive” each time. For the same compound, the compound was classed as inactive in [9], in [4], in test [6], in test [7] and in test [8].
For `CC1=NN(c2ccc(S(=O)(=O)O)cc2)C(=O)C1N=Nc1ccccc1` (stereo not drawn), the Potency in test [1] was 54.5 µM (active); in test [2], 24.3 µM (active). Besides, the result in test [9], in test [4], in test [6], in test [7] and in [8] was inactive. Also, in [10], the Potency result is “inactive”.
Consider `C=CCCCCCCCCCCC`, for which the activity change, negative = cytotoxicity in test [1] is 2.95% [at 8.47 µM]; in test [4], 13.8% [at 5.95 µM]; in test [7], -3.82% [at 5.95 µM]. In addition, the activation in [2] is -0.125% [at 8.47 µM]. For the same compound, the results for the viability change, negative = cytotoxic in test [3] and in [6] were 0.7% [at 8.47 µM] and 9.33% [at 8.36 µM], respectively. The ratio activity, negative = inhibition in [10] is 16.1% [at 5.95 µM].
Take `C=C(C)C(=O)OC`: the Potency result in test [1], in test [2], in [3] and in test [5] was “inactive” throughout. The outcome in test [4], in [6], in test [7] and in test [8] was inactive.
`C=CCOc1cc(Cl)ccc1C(=O)NCCN(CC)CC`: the Potency entry in test [1], in test [2] and in test [5] was “inactive” each time. Besides, the outcome in test [9], in test [4], in test [6], in test [7] and in test [8] was inactive.
Consider `O=C1OC(=O)c2cc(Oc3ccc4c(c3)C(=O)OC4=O)ccc21`, for which the Potency entry in test [1], in test [2], in test [3] and in test [5] was “inactive” each time. The compound was called inactive in test [4], in test [6], in [7] and in test [8].
Turning to `C=CCOC(=O)c1ccc(C(=O)OCC=C)c(C(=O)OCC=C)c1`, the Potency entry in [1], in [2], in test [10] and in [5] was “inactive” each time. Further, the call in test [9], in test [4], in test [6], in test [7] and in test [8] was inactive.
Turning to `NS(=O)(=O)c1ccccc1OC(F)(F)F`, the Potency entry in [1], in test [2], in [3] and in test [10] was “inactive” throughout. Moreover, the compound was classed as inactive in test [4], in test [6], in test [7] and in [8].
`CCCCCCCCCCCCCC(=O)OC`: the Potency result in test [1], in test [2], in [10] and in test [5] was “inactive” each time. Besides, the call in test [9], in test [4], in test [6], in test [7] and in [8] was inactive.
